Laboratory results reported in PubChem BioAssay.
Results with a measured potency or affinity are listed apart. Activity calls are given as the source filed them.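 Rule for the calls: active = fitted half-maximal concentration within the tested dose range, moderate curve steepness, a statistically real signal drop, and little compound fluorescence or tag-binding interference; inactive = the rest.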

Target: Cell division control protein 42 homolog (Homo sapiens) (UniProt P60953)
Experiment: activated mutant Cdc42 GTP-binding inhibitors, dose response, biochemical, multiplex bead flow cytometry, Bodipy-FL-GTP (AID 1333)
Settings: bead-based flow cytometry; series mostly up to 100 µM

outcome, inactive:
COc1cc2c(cc1OC)-c1cc(NC3CCCCCC3)nc(=O)n1CC2
O=C1c2ccccc2-c2onc3ccc(Oc4ccccc4)c1c23
CCN(CC)c1ccc2c(c1)oc(=O)c1c(Cl)cc(=O)oc12
CCOc1nnc(C)c2c(C)n(-c3cccc(OC)c3)nc12
Cc1nnc(N2CCOCC2)c2nn(-c3ccccc3)c(C)c12
O=C(C#Cc1ccccc1)c1cccc([N+](=O)[O-])c1
COC(=O)c1ccc2nc(Nc3nc4c(F)cc(F)cc4s3)sc2c1
COc1ccc(/C=C/C(=O)c2cc(Br)ccc(=O)c2O)cc1
O=C(NNC(=S)NCc1ccc(Cl)cc1)c1ccc(Br)o1
O=C(O)c1ccccc1OCCOc1ccccc1
CN1C(=O)N(C)c2ccc(C=O)c3cccc1c23
CCN1/C(=C/C=C/C=C/c2sc3ccccc3[n+]2CC)Sc2ccccc21
O=C(C#Cc1cccc([N+](=O)[O-])c1)c1ccccc1
O=C(O)c1cn(CCOc2ccccc2)c2ccccc12
CCOc1cccc(-c2nn3c(-c4ccco4)nnc3s2)c1
COC(=O)n1c(=S)oc2cc(Cl)ccc21
O=C(/C=C/c1ccc(Cl)c([N+](=O)[O-])c1)c1cccnc1
COCCN1C(=O)/C(=C/c2ccc(N3CCCC3)cc2C)SC1=S
N=c1c(C(=O)NCc2ccco2)cc2c(=O)n3ccccc3nc2n1CCc1ccccc1
O=C(OCC1O[C@@H](OC(=O)c2cc(O)c(O)c(O)c2)[C@@H](OC(=O)c2cc(O)c(O)c(O)c2)[C@@H](OC(=O)c2cc(O)c(O)c(O)c2)[C@@H]1OC(=O)c1cc(O)c(O)c(O)c1)c1cc(O)c(O)c(O)c1 (some centres undefined)
COc1cccc2sc(Nc3nc(-c4ccccn4)cs3)nc12
COc1ccc(-c2csc(NC(=S)NC(=O)c3cccs3)n2)cc1OC
Oc1ccc2ccccc2c1/C=N/Nc1nnc(-c2ncc[nH]2)c2ccccc12
COc1ccc(NC(=O)CSc2ccc3nnc(-c4cccnc4)n3n2)c(OC)c1
O=C(c1nnsc1S(=O)(=O)c1ccc(Cl)cc1)N1CCOCC1
CN(C)c1ccc(/C=C/C(=O)c2cccc(Br)c2)cc1
CN(c1ccccc1)c1ccc(/C=c2\s/c(=C(/C#N)C(=O)C(C)(C)C)n(Cc3ccco3)c2=O)cc1
CS(=O)(=O)N1N=C(c2ccccc2)CC1c1ccc2c(c1)OCO2 (centres undefined)
COc1ccc(-c2nnc(SCC(=O)c3cccs3)o2)cc1
COc1ccc(CNc2ccccc2C(=O)O)cc1
CCOC(=O)c1c(NC(=O)/C=C/c2ccc3c(c2)OCO3)sc(C)c1CC
CCOC(=O)N1CCN(C(=O)CCc2ccc(S(=O)(=O)NCCc3ccccc3)cc2)CC1
CC(C)(C)c1ccc(C(=O)CC(Sc2ccc(Cl)cc2)C(=O)O)cc1 (centres undefined)
NC(=S)N=Nc1c(O)[nH]c2ccc(F)cc12
COc1cc(/C=N\NC(=O)c2sc(N)nc2C)cc(OC)c1OC
Cc1cc(C)c(C(=O)Cn2cnc3cc([N+](=O)[O-])ccc3c2=O)cc1C
O=C(COc1ncnc2cc([N+](=O)[O-])ccc12)NCCc1ccc(Cl)cc1
COC(=O)C1=NN(C(=O)c2cccc(Br)c2)C(O)(c2ccc(Cl)cc2)C1 (centres undefined)
CC(C)(C)C(=O)/C=c1\s/c(=C\c2ccc(-c3ccc([N+](=O)[O-])cc3)o2)c(=O)n1CC(=O)NC(N)=O
